Consider seven molecules from PubChem BioAssay (NCI).

Holding throughout (assay): NCI-60 one-dose screen, 48 h (100 = growth as untreated, 0 = no growth, -100 = all killed)
One assay has as its system HCT-15 colon. The note with it: 10 µM unless noted.
The test system of a further assay is HT29 colon. The note with it: 10 µM unless noted.
The test system of the next assay is SNB-75 CNS. The following applies: 10 µM unless noted.
The next assay has as its system SNB-19 CNS. The note with it: 10 µM unless noted.
For a further assay, the system named is U251 CNS. The note with it: 10 µM unless noted.
For a further assay, the system named is PC-3 prostate. The note with it: 10 µM unless noted.
Another assay deals with SK-MEL-5 melanoma. The following applies: 10 µM unless noted.
Another assay deals with UACC-62 melanoma. The note with it: 10 µM unless noted.
For the next assay, the system named is LOX IMVI melanoma. The following applies: 10 µM unless noted.
Another assay relates to SK-MEL-28 melanoma. The note with it: 10 µM unless noted.
Another assay has as its system SK-MEL-2 melanoma. The following applies: 10 µM unless noted.
A further assay relates to EKVX NSCLC. The following applies: 10 µM unless noted.
The subject of a further assay is SN12C renal. The note with it: 10 µM unless noted.
In a further assay the test system is UO-31 renal. The note with it: 10 µM unless noted.
The subject of another assay is TK-10 renal. The note with it: 10 µM unless noted.
In another assay the test system is ACHN renal. The note with it: 10 µM unless noted.
The subject of the next assay is CAKI-1 renal. The note with it: 10 µM unless noted.
A further assay concerns A498 renal. The note with it: 10 µM.
The next assay has as its system HL-60(TB) leukemia. The following applies: 10 µM unless noted.
A further assay relates to CCRF-CEM leukemia. The note with it: 10 µM unless noted.

About 83,000 compounds went through this panel and 20% of them were active in at least one assay; those are over-represented in the sample as a whole.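 Results are percent growth after 48 hours of single-concentration exposure. 100 means growth as in untreated cells, lower positive values show inhibition; negative values down to -100 show cell death.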 Values without a mark were called inactive. Active and inactive are the calls of the source. The calls were made as follows: active = growth percent below 10; inactive = the rest.

For `O=C1C2CC=CCC2C(=O)N1SC(Cl)(Cl)Cl` (centres undefined), the growth was 67.3% in the assay with HCT-15 colon; 89.2% in the assay with HT29 colon; 104% with SNB-75 CNS; 91.5% with SNB-19 CNS; 98.8% with U251 CNS; 81.9% in the assay on PC-3 prostate. The growth was 94.1% in the assay on SK-MEL-5 melanoma; 93.6% in the assay on UACC-62 melanoma; 78.6% with LOX IMVI melanoma; 132% in the assay with SK-MEL-28 melanoma; 122% with SK-MEL-2 melanoma; 121% in the assay with EKVX NSCLC. Moreover, the growth is 97.4% with SN12C renal; 4.07% (active) in the assay on UO-31 renal; 115% with TK-10 renal; 72.3% with ACHN renal; 72.8% in the assay on CAKI-1 renal; 139% with A498 renal. Moreover, the growth was 46.2% in the assay with HL-60(TB) leukemia and 21.6% in the assay with CCRF-CEM leukemia.

In the case of `O=[N+]([O-])c1ccc([Se]C2CCCCC2Cl)c([N+](=O)[O-])c1` (centres undefined), the growth is 88.3% in the assay on HCT-15 colon; 60.7% in the assay on HT29 colon; -39.9% (active) in the assay on SNB-75 CNS; 56.2% in the assay with SNB-19 CNS; 20.4% in the assay with U251 CNS; 58.9% in the assay on PC-3 prostate. The growth was 68.6% in the assay on SK-MEL-5 melanoma; 72.2% with UACC-62 melanoma; -55.2% (active) with LOX IMVI melanoma; 72.6% in the assay on SK-MEL-28 melanoma; 66.5% in the assay on SK-MEL-2 melanoma; 46% in the assay with EKVX NSCLC. The growth in the assay on SN12C renal was 59.5%; in the assay with UO-31 renal, -88.3% (active); with TK-10 renal, 102%; in the assay with ACHN renal, 88.2%; with CAKI-1 renal it was 76.7%; in the assay with A498 renal, 29.4%. In addition, the growth in the assay with CCRF-CEM leukemia is 80.9%.

With `N#CC1(C#N)C(c2ccc(N(CCCl)CCCl)cc2)OC23CCCCC2C1(C#N)C(=N)O3` (centres undefined), the growth in the assay on HCT-15 colon was 90.6%; in the assay on HT29 colon it was 106%; with SNB-75 CNS, 63.3%; with SNB-19 CNS it was 84.4%; in the assay on U251 CNS, 75.8%; in the assay on PC-3 prostate it was 74.8%. For the same molecule, the growth in the assay on SK-MEL-5 melanoma is 83.3%; with UACC-62 melanoma, 53.2%; in the assay with LOX IMVI melanoma, 68.6%; in the assay on SK-MEL-28 melanoma it was 111%; in the assay with SK-MEL-2 melanoma, 122%; in the assay on EKVX NSCLC it was 108%. Besides, the growth in the assay on SN12C renal is 69.1%; in the assay with UO-31 renal, 72.1%; in the assay with TK-10 renal, 91.9%; in the assay on ACHN renal it was 50.2%; in the assay with CAKI-1 renal, 55.8%; with A498 renal, 56.6%. Also, in the assay with CCRF-CEM leukemia, the growth was 77%.

With `O=C1C(=Cc2cn(Cc3ccccc3)c3ccccc23)C(=O)N(Cc2ccccc2)C(=O)N1Cc1ccccc1`, the growth in the assay with HCT-15 colon was 85.8%; in the assay with HT29 colon, 111%; in the assay on SNB-75 CNS, 45%; in the assay on SNB-19 CNS, 87.1%; in the assay with U251 CNS it was 75.7%; with PC-3 prostate it was 90.3%. Also, the growth is 104% with SK-MEL-5 melanoma; 53.1% with UACC-62 melanoma; 87.2% in the assay with LOX IMVI melanoma; 110% in the assay on SK-MEL-28 melanoma; 83.9% with SK-MEL-2 melanoma; 97.5% with EKVX NSCLC. The growth in the assay with SN12C renal was 101%; in the assay on UO-31 renal, 73.3%; with TK-10 renal, 40.7%; in the assay on ACHN renal, 86.2%; with CAKI-1 renal, 94.6%; in the assay on A498 renal, -95.7% (active). For the same molecule, the growth in the assay on HL-60(TB) leukemia is 96.4%; in the assay with CCRF-CEM leukemia, 118%.

As to `C=CCCCN=C=S`, the growth in the assay with HCT-15 colon is 55.4%; with HT29 colon, 37.4%; with SNB-75 CNS, 64.2%; in the assay on SNB-19 CNS it was 84.2%; in the assay with U251 CNS, 79.5%; in the assay with PC-3 prostate, 87%. Besides, the growth with SK-MEL-5 melanoma is 95.1%; with UACC-62 melanoma, 63.4%; in the assay on LOX IMVI melanoma it was 53.8%; in the assay with SK-MEL-28 melanoma it was 83.2%; in the assay with SK-MEL-2 melanoma, 56%; in the assay with EKVX NSCLC, 92.7%. In addition, the growth was 60.1% with SN12C renal; 70% in the assay with UO-31 renal; 69.1% with TK-10 renal; 77.9% with ACHN renal; 83.3% in the assay with CAKI-1 renal; 76% with A498 renal. The growth with CCRF-CEM leukemia was 50.1%.

`CC(C)(C)C(=O)OCOP(=O)(NCc1ccccc1)C1CCCN(O)C1=O` (centres undefined): the growth in the assay on HCT-15 colon is 22.5%; with HT29 colon, 21.5%; in the assay with SNB-75 CNS, 70.6%; in the assay with SNB-19 CNS it was 37.9%; in the assay with U251 CNS, 13.8%; in the assay on PC-3 prostate it was 67.7%. Also, the growth in the assay with SK-MEL-5 melanoma was 31.2%; in the assay on UACC-62 melanoma, 19.5%; in the assay with LOX IMVI melanoma, 51.9%; with SK-MEL-28 melanoma it was 17%; with SK-MEL-2 melanoma it was 53.7%; in the assay with EKVX NSCLC, 67.3%. The growth was 5.58% (active) in the assay with SN12C renal; 1.82% (active) in the assay with UO-31 renal; 68.9% with TK-10 renal; 34.2% in the assay on ACHN renal; 31.9% with CAKI-1 renal; 52.2% in the assay on HL-60(TB) leukemia. Also, the growth in the assay with CCRF-CEM leukemia was 12.9%.

Regarding `CC(=O)O[C@H](C[C@H](C(C)C)N(C)C(=O)[C@@H](NC(=O)[C@H]1CCCCN1C)C(C)C)c1nc(C(=O)N[C@@H](Cc2ccccc2)C[C@H](C)C(=O)O)c(CCOCc2ccccc2)s1`, the growth was 6.72% (active) in the assay with HCT-15 colon; -4.51% (active) in the assay on HT29 colon; 0.84% (active) with SNB-75 CNS; 16% with SNB-19 CNS; 11.5% with U251 CNS; 21.9% with PC-3 prostate. Besides, the growth was -40.5% (active) in the assay with SK-MEL-5 melanoma; 27.1% with UACC-62 melanoma; 11.8% in the assay with LOX IMVI melanoma; 42% with SK-MEL-28 melanoma; 2.3% (active) with SK-MEL-2 melanoma; 49% with EKVX NSCLC. Also, the growth is 9.77% (active) in the assay on SN12C renal; 31.8% in the assay on UO-31 renal; 31.3% in the assay with TK-10 renal; 12.3% in the assay with ACHN renal; 24.4% with CAKI-1 renal; -29.3% (active) in the assay with HL-60(TB) leukemia.
